Source: PubChem (National Center for Advancing Translational Sciences (NCATS))
RORgamma inh: inhibitors of mouse ROR gamma transcriptional activity | AID 2551 | Drosophila S2 Gal4-RORgamma UAS-luciferase reporter, 20 h | P51450 | Potency, µM (series often up to 53.6 µM), for the others: at the top dose activity change, negative = inhibition, hits mostly inhibitors | hit rate 5.4% among 310,000; further: on the % scale 0 is the no-effect control and ±100 the full control effect; nearly all actives have a fitted effect of over 60% in size
Target sequence (P51450 whole entry, looked up, the tested form may be a part): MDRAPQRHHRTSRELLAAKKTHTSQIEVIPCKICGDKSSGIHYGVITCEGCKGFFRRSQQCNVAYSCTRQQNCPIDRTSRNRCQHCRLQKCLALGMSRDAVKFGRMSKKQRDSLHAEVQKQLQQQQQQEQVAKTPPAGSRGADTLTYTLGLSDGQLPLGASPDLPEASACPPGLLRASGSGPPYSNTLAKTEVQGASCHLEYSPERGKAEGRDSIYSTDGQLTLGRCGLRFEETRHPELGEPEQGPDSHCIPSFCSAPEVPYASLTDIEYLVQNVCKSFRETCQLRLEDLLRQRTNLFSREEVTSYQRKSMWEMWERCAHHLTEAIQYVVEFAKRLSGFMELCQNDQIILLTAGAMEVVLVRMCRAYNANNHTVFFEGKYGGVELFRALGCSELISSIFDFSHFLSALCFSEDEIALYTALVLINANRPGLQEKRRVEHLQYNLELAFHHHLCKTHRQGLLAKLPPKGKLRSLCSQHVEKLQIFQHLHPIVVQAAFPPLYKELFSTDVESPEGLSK
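Luciferase reporter read in Schneider cells carrying Gal4-RORγ (mouse) and UAS-Photinus luciferase; cells given compound 1 h before 700 uM copper sulfate induction, then incubated 20 h at ambient temperature.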
TGFb SMAD3 inh: blocks TGF-b signaling; hit rate 1.2% among 410,000; Potency, µM (top dose mostly 46.1 µM), without a hit: top-dose activity, negative = inhibition, most hits filed as inhibitors; HepG2 CAGA-GFP TGF-b/SMAD3 reporter, GFP fluorescence, 18 h; TGF-beta stimulated, 500 pg/mL final; further: on the % scale 0 is the no-effect control and ±100 the full control effect; nearly all actives have a fitted effect of over 65% in size
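Inhibition of TGF-beta-driven CAGA-GFP reporter expression in HEPG2 cells is measured by cellular GFP fluorescence after 18 h stimulation with 500 pg/mL recombinant TGF-beta in 1% FBS medium at 37 degrees C.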
VP16 counter: counter-screen for ROR gamma inhibitors: Gal4-VP16 reporter; Drosophila S2 Gal4-VP16 UAS-luciferase, luminescence, 20 h; Potency, µM (doses to about 53.6 µM), for inactives: top-dose activity, negative = inhibition, most hits filed as inhibitors; hit rate 3.5% among 310,000; AID 2546;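 further: Gal4-VP16 expression switched on by copper sulfate through the metallothionein promoter; on the % scale 0 is the no-effect control and ±100 the full control effect; nearly all actives have a fitted effect of over 50% in size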
HepG2 tox: kills HepG2 cells in TGF-b inhibitor counter-screen | HepG2 CAGA-GFP viability, ATP luminescence, 18 h | Potency, µM (highest dose often 46.1 µM), inactives show at the highest dose activity change, negative = cytotoxicity, usual class: cytotoxic | hit rate 0.76% among 410,000 | AID 588856
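HepG2 CAGA-GFP cells (1000/well, DMEM with 1% FBS) received compound, then TGF-beta at 500 pg/mL final, and were incubated 18 hours at 37 degrees C. Viability was read by CellTiter-Glo luminescence. Media-only wells were set as complete cell-killing and DMSO as no toxicity.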
ATXN2 expr inh: inhibitors of ATXN2 expression; HEK-293 ATXN2-luciferase reporter, luminescence, 24 h; Potency, µM (top dose mostly 57 µM), for inactives: at the highest dose activity change, negative = inhibition, usual class: inhibitors; hit rate 0.72% among 360,000; further: on the % scale 0 is the no-effect control and ±100 the full control effect; nearly all actives have a fitted effect of over 55% in size
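ATXN2-luciferase reporter cells (luciferase flanked by upstream and downstream ATXN2 gene portions) were treated 24 h at 37 °C with compounds at up to 57 uM. SteadyGlo luminescence gave expression; GF-AFC fluorescence gave viability.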
ATXN viability: cell viability loss in ATXN counter-screen; S2 cells (HEK-293 line with an ATXN2-luciferase reporter) viability, CellTiter-Fluor protease fluorescence, 24 h; Potency, µM (doses to about 56.7 µM), usual class: cytotoxic; hit rate 0.49% among 400,000; AID 651635; further: nearly all actives have a fitted effect of over 40% in size
* = called active by the depositor; i = inactive; u = inconclusive; x = not tested or not shown; [ ] = dose if it differs, or a comment. Hits are enriched below; roughly 6.3% of the tested compounds scored in any of these assays. The call rests on the fitted dose curve; in most records, active means well fitted curve in the direction sought with a large enough effect; inconclusive means small, poorly fitted or top-dose-only effect, or another doubt; inactive means no such curve, though single readings can be large; an effect the other way counts as inactive or inconclusive. Potency means the concentration at half of the fitted maximal effect.

SMILES	RORgamma inh	TGFb SMAD3 inh	VP16 counter	HepG2 tox	ATXN2 expr inh	ATXN viability
CC(Cc1cccs1)NC(=S)Nc1ccc(Cl)c(Cl)c1 (configuration not stated)	7.9µM*	u	u	-28%	-16%	i
O=[N+]([O-])c1cccc(S(=O)(=O)NCCOc2cccc3cccnc23)c1	-25%	-2%	5%	20%	5%	i
S=c1[nH]nc(-c2cccnc2)n1/N=C/c1ccco1	u	7%	-4%	3%	2%	i
O=c1[nH]c(S)nc2sc3c(c12)CCCC3	13µM*	-4%	-20%	27%	2%	i
O=C(CCNC(=O)c1ccccc1)OCC(=O)c1cccc(Cl)c1	9%	11%	2%	6%	3%	i
CCn1c(-c2ccccc2F)nc2cc(NC(C)=O)cc(C(=O)NCC3CCOCC3)c21	x	x	x	x	x	i
CC(C)COC(=O)COc1cc(Cl)c(Cl)cc1Cl	2%	x	-1%	x	x	x
Cc1cccc(NC(=S)NC2CC3CCCC(C2)N3Cc2ccccc2)c1C (configuration not stated)	14µM*	u	u	-22%	x	i
CCC(=O)OCOc1ccc(/C=C2/CCC(CN(C)C)C2=O)cc1 (configuration not stated)	x	6.3µM*	x	-99%	u	u
CCCCNc1ncnc2c1nnn2C	x	u	x	-17%	x	x
O=C(c1cccs1)c1cn(CCOc2ccccc2Cl)c2ccccc12	x	5%	x	0%	-4%	i
C=C(C)C1Cc2c(C)nn(-c3nc(C)cc(C)n3)c2C1 (configuration not stated)	0.35µM*	u	2µM*	-5%	-5%	i
CCOc1cc(/C=C/c2ccc3cccc([N+](=O)[O-])c3n2)ccc1O	22%	13µM*	-2%	-35%	-8%	u
CCc1c(C2(O)CCCCC2)[nH]c2cc(C(F)(F)F)ccc12	-7%	u	u	14µM*	u	32µM*
Cc1ccc(C(=O)N(Cc2cc3cc4c(cc3nc2N2CCOCC2)CCC4)CC2CCCO2)cc1 (configuration not stated)	x	x	x	x	x	i
O=C(OCc1cn([C@@H]2CN(CC3CCCCC3)[C@@H](c3ccc(Cl)cc3)C[C@H]2O)nn1)c1ccccc1	x	-6%	x	-9%	-3%	i
Fc1ccc(Br)cc1C1C=C(c2ccc(Br)s2)Nc2ncnn21 (configuration not stated)	35µM*	-29%	3%[0.365 µM]	-59%	-12%	i
Cc1ccc(NC(=O)c2cc(N3C(=O)CCC3=O)ccc2N2CCOCC2)cc1	25%	-4%	-3%	0%	-3%	i
O=C1NC[C@H](CCCCN2CCN(CCC3CCCCC3)C(=O)C2=O)N(CCc2ccccc2)C1=O	x	x	x	x	12%	i
Cc1ccc(NC(=O)c2ccc3c(c2)OCCO3)cc1C	5µM*	-4%	u	-28%	u	i
COc1ccc(/C=C/C(=O)OCC(=O)N2c3ccccc3CC2C)cc1 (configuration not stated)	x	-11%	x	0%	x	i
CCn1c(-c2cc3ccccc3cc2O)n[nH]c1=S	11µM*	0%	u	-28%	-4%	i
Cc1c(C(=O)N2CCOCC2)sc(NC(=O)C(C)C)c1C#N	-1%	15%	0%	-36%	3%	i
OC[C@H]1O[C@@H](OCCc2ccc(O)cc2)[C@H](O)[C@@H](O)[C@H]1O	x	x	x	x	-18%	i
CCc1nnc(NC(=O)C2Cc3ccccc3CN2S(=O)(=O)CC)s1 (configuration not stated)	-21%	-13%	4%	7%	26%	i
SMILES	RORgamma inh	TGFb SMAD3 inh	VP16 counter	HepG2 tox	ATXN2 expr inh	ATXN viability
CCS(=O)(=O)N1Cc2ccccc2CC1C(=O)Nc1nc2ccccc2s1 (configuration not stated)	3.5µM*	9%	4.5µM*	-6%	74%	i
Cc1ccc(C)c(N2CCN(CCCNC(=O)c3cnn(-c4ccccc4Cl)c3C3CCN(C(=O)OC(C)(C)C)CC3)CC2)c1	x	u	x	-112%	x	x
COc1ccc(NC(=O)Nc2cc(C)ccn2)cc1	x	1%	x	-2%	-26%	i
O=C(CN1C(=O)c2ccccc2S1(=O)=O)Nc1ncc(Cl)cc1Cl	x	18%	x	3%	5µM*	i
CCC(=NNS(=O)(=O)c1ccc(C)cc1)c1ccc(OC)c(C)c1	x	2%	x	-10%	x	i
O=C(c1ccccc1)c1sc(N2CCCCCC2)nc1-c1ccccc1	-3%	u	-8%	-9%	2%	i
Cc1ccsc1/C=N/NC(=O)c1nnn(-c2nonc2N)c1C	u	5%	u	-10%	1%	i
CCN(CC)CCNC(=O)CSc1c2c(nc3cc(Cl)ccc13)CCCC2	-16%	18µM*	1%	-79%	x	x
Nc1ccccc1C(=O)Nc1cccc(C(=O)O)c1	-12%	4%	6%	-1%	u	i
C/C(=N\Nc1nc(C)cc(-c2ccccc2)n1)c1cccc(N)c1	11µM*	u	16µM*	-60%	x	u
S=c1[nH]nc(-c2ccc(Cl)cc2)n1Cc1ccccc1	1.8µM*	-5%	2.8µM*	-18%	-21%	i
c1ccc(-n2ncc3c(N4CCCCC4)ncnc32)cc1	5µM*	-4%	5.6µM*	-26%	13µM*	i
O=C(Nc1ncccc1O)c1ccc2c(c1)OCCO2	x	0%	x	-9%	6%	i
O=C(Nc1nccs1)c1ncc(Cl)c(Cl)c1Cl	7.9µM*	-19%	4µM*	-60%	-14%	i
CC(C)(C)NC(=O)C(=O)NNC(=O)c1ccc(C(C)(C)C)cc1	8.9µM*	-1%	u	2%	-7%	i
N=c1c2c(ncn1CCCO)Oc1ccc3ccccc3c1C2c1ccccc1 (configuration not stated)	-18%	u	0%	-167%	u	u
CCOc1ccc(S(=O)(=O)Nc2cnc3ccccc3c2)cc1	u	0%	6.3µM*	-8%	-24%	i
COc1ccc(CNC(=O)c2c(Nc3ccccc3C)sc(C(=O)c3ccccc3)c2N)cc1	x	u	x	-75%	u	x
S=C(NCCN1CCOCC1)Nc1ccc(Cl)cc1Cl	-29%	2%	9%	27%	11%	i
Cc1c(C(=O)NCC(C)C)sc2ncnc(NCC3CCCO3)c12 (configuration not stated)	x	x	x	x	x	i
O=C(Nc1cccnc1Cl)c1ccc2c(Cl)c3c(nc2c1)CCC3	u	-24%	u	1%	109%[11.3 µM]	i
CC1=C(/C=C/C(C)=N\NC(=O)c2ccncc2)C(C)(C)CCC1	7.9µM*	-19%	u	-16%	-14%	i
CCCCC(=O)Nc1nnnn1CCC	14µM*	26%	u	30%	-16%	i
